Target: Hexose transporter 1 (Plasmodium falciparum) (UniProt O97467)
Test: ST_JUDE_LEISH: Cytotoxicity at 2uM final concentration against transgenic Leishmania Mexicana promastigotes LmPfHT that are glucose transport deficient and complemented with the Plasmodium falciparum hexose transporter. Activity is measured by DNA content using SYBR green in vitro
Assay type: functional

Row | SMILES | inhibition
1 | N#Cc1ccc2c(c1)CN(CCC1CCC(NC(=O)c3cc4cnccc4[nH]3)CC1)CC2 (stereo not given) | 3.42%
2 | CN(C)S(=O)(=O)c1ccc(N2CCN(CCC3(c4cccc(F)c4)CCN(C(=O)C(C)(C)C)CC3)CC2)c2nonc12 | 8.17%
3 | CC(C)NCc1ccc(-c2cccc(CN3CCC(c4ccccc4)CC3)c2)c(C(=O)NCC2CCCCC2)c1 | 8.3%
4 | CC(=O)Nc1ccc(OCCCCN(Cc2ccccc2C(F)(F)F)c2ccc(C#N)c(C(F)(F)F)c2)c(Cl)c1 | 4.65%
5 | CC(=O)Nc1ncc(C(=O)Nc2cccc(-c3ccc(-c4nc5cccc(C)c5[nH]4)cc3)c2)s1 | 0.54%
6 | N#Cc1ccc(NC(=O)c2ccc(C(=O)NCCCCN3CCC(c4ccc5c(c4OCCOC4CCCCO4)CCCC5)CC3)cc2)cc1 (stereo not given) | 2.54%
7 | CN1CCCN(Cc2cccc(-c3cccc(NC(=O)c4ccc(Cl)cc4)c3)c2)CC1 | 4.21%
8 | CN1CCC(COc2ccc(CN3CCC(NC(=O)c4cccc(Cl)c4)CC3)cc2)CC1 | 3.13%
9 | CCOc1cc(C(=O)Nc2ccccc2N2CCN(S(C)(=O)=O)CC2)cc(OCC)c1OCC | 3.96%
10 | N=C1N=C(N)NC2(CCCCC2)N1OCCCOc1cccc2ccccc12 | 60%
11 | Cc1c[nH]c(-c2cccc(C(=O)NC3CCC(CCN4CCc5ccc(C#N)cc5CC4)CC3)c2)n1 (stereo not given) | 1.04%
12 | CCOC(=O)c1nc(-c2ccccc2)[nH]c1NC(=S)NC1CCCCC1 | -0.88%
13 | COCCN(C)c1ccc(C(=O)Nc2ccccc2)cc1NS(=O)(=O)Cc1ccccc1 | 8.35%
14 | CC(C)(C)c1ccccc1SC1=C(O)CC2(CCNCC2)OC1=O | 0.64%
15 | COc1cccc2c(N/N=C/c3cccc([N+](=O)[O-])c3)ccnc12 | 10.8%
16 | Cn1cc(CCNc2ccnc(NCCc3coc4ccccc34)n2)c2ccccc21 | 6.89%
17 | Oc1ccc(Nc2nc(NCC3CCCO3)c3ccccc3n2)cc1 (stereo not given) | 6.25%
18 | O=C(Nc1ccc(S(=O)(=O)N2CCOCC2)cc1)c1cc(-c2cc(Cl)ccc2O)n[nH]1 | 0.88%
19 | C=C1C(C(=O)OCC)=CN(CC)c2cc(O[C@H]3CCN(C(=O)OC(C)(C)C)C3)ccc21 | 2.53%
20 | FC(F)(F)c1ccc2[nH]c(-c3cccc(-c4cccc(CNCC5CCCO5)c4)c3)nc2c1 (stereo not given) | 3.63%

Row | SMILES | inhibition
21 | COc1ccc(Cn2c(Nc3cccc(C(F)(F)F)c3)nc3cc(C(=O)NCCN4CCCC4)cnc32)cc1Cl | 12.9%
22 | COc1ccc(-c2ccc(NC(=O)c3cccc(Cl)c3)cc2)cc1CNC(C)C | 5.52%
23 | OC(CNCc1ccccc1OCc1ccccc1)c1cc(Br)cs1 (stereo not given) | 3.38%
24 | O=c1cc(NCCCNCc2sc(Br)nc2Br)[nH]c2ccccc12 | 4.14%
25 | Cc1ccc(C(=O)NCC2CCN(c3ccc(C(F)(F)F)cc3NC(=O)c3ccco3)CC2)cn1 | -2.99%
26 | COc1ccccc1CCNc1nc(C)cc(N[C@@H](Cc2ccccc2)C(=O)NCc2cccc(F)c2)n1 | 1.53%
27 | NS(=O)(=O)c1cccc(Nc2nc(N[C@@H]3CCNC3)nc3cc[nH]c(=O)c23)c1 | 2.08%
28 | N#Cc1ccc(Cn2ccc3c4c(N)nc(N)nc4ccc32)cc1 | 84.2%
29 | Fc1ccc2[nH]c(-c3cccc(-c4ccc(CNCCN5CCNCC5)cc4)c3)nc2c1 | -0.52%
30 | COc1ccc(CN(C)C(=O)CCNS(=O)(=O)c2ccc3c(c2)OCCCO3)cc1F | 6.84%
31 | O=S(=O)(c1cccc(Cl)c1F)N(CCC(O)(C(F)(F)F)C(F)(F)F)Cc1cccc(O)c1 | -1.78%
32 | CCCn1c(O)nnc1SCC(=O)Nc1cc(Cl)ccc1Cl | -0.49%
33 | CN(Cc1ccc(-c2ccc(C(F)(F)F)cc2)cc1)C(=O)Cn1c(CCc2cccc(F)c2F)cc(=O)c2ccc(OCC3CCCN3C)cc21 (stereo not given) | 3.45%
34 | Cc1nc2ccccc2c(O)c1-c1ccc(Cl)cc1 | -1.38%
35 | Cc1c(C)n(Cc2ccccc2)c2ncnc(OC3CCN(CC(=O)NCC4CC4)CC3)c12 | 0.12%
36 | COc1ccc2nccc([C@@H](O)CN3CCC(NCc4ccc5c(c4)NC(=O)CS5)CC3)c2c1 | 4.15%
37 | COc1ccccc1-c1ccc2nnc(SCC(=O)Nc3ccc4c(c3)OCCO4)n2n1 | 4.26%
38 | O=C(N[C@@H](CC1CCCCC1)C(=O)NCc1cccc(C(F)(F)F)c1)c1ccc(O)c(-c2ccc(Cl)c(Cl)c2)c1 | 1.58%
39 | CN(C)c1ccc(-c2csc(C(=O)NCC3CCN(Cc4cccc(C(F)(F)F)c4)C3)c2)cc1 (stereo not given) | 6.1%
40 | O=C(N[C@@H](CC1CCCCC1)C(=O)NCCN1CCCCC1)c1ccc(O)c(-c2ccc(Cl)c(Cl)c2)c1 | 1.44%

From ChEMBL document CHEMBL3433997, “St. Jude Leishmania screening dataset” (2016)
